# The source made the active and inactive calls.
# Assays:
# [1] = system: Plasmodium falciparum Sir2 (PF13_0152, Sir2A); test: Plasmodium falciparum Sir2A binding compounds – biochemical, small-molecule microarray, 635 nm fluorescence, primary screen (AID 1098); conditions: fluorescence 635 nm, higher = more signal;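 further: score merges spot fluorescence intensity with its signal-to-noise ratio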
# [2] = probe aDKK1 binding to arrayed compounds – biochemical, biotinylated probe, 635/667 nm fluorescence, primary screen (AID 1099); conditions: small-molecule microarray, higher = more signal;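 further: score merges 667nm spot fluorescence with signal to noise across triplicate slides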
# [3] = probe aCHRDL2 binding to arrayed compounds – biochemical, biotinylated probe, 635/667 nm fluorescence, primary screen (AID 1100); conditions: small-molecule microarray, higher = more signal
# [4] = change in splice reporter luminescence, either direction, cell-based, HEK293, spliceosome inhibition project, primary screen (AID 1101); conditions: HEK293 splicing luciferase reporter, 24 h, higher = more signal, called active from +8 up or from −8 down;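 further: HEK293 cells carrying a splicing-competent luciferase reporter gene; test concentration not given here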
# [5] = molecular target: Fibroblast growth factor 10 (Homo sapiens) (UniProt O15520); test: compounds binding fibroblast growth factor 10 – biochemical, small-molecule microarray, 635 nm fluorescence, primary screen (AID 1102); conditions: FGF10 binding, fluorescence 635 nm, higher = more signal
# [6] = system: glycogen synthase kinase-3 (GSK3A per assay name; protocol says GSK3B); test: compounds binding glycogen synthase kinase-3 – biochemical, small-molecule microarray, 635 nm fluorescence, GSK3A, primary screen (AID 1103); conditions: fluorescence 635 nm, higher = more signal; further: the record names both GSK3A and GSK3B
# [7] = molecular target: Epidermal growth factor receptor (Homo sapiens) (UniProt P00533); test: compounds binding epidermal growth factor receptor – biochemical, small-molecule microarray, 635 nm fluorescence, primary screen (AID 1104); conditions: EGFR binding, higher = more signal;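 further: score merges 667 nm emission intensity with spot signal to noise over triplicate slides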
# [8] = molecular target: Follistatin-related protein 3 (Homo sapiens) (UniProt O95633); test: compounds binding follistatin-related protein 3 – biochemical, small-molecule microarray, 635 nm fluorescence, primary screen (AID 1105); conditions: FSTL3 binding, higher = more signal;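 further: score merges emission near 667 nm and signal to noise per printed spot across three slides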
# [9] = molecular target: Dickkopf-related protein 1 (Homo sapiens) (UniProt O94907); test: small molecules binding DKK1 protein – biochemical, small-molecule microarray, 635 nm fluorescence scan, primary screen (AID 1106); conditions: higher = more signal;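 further: score merges emission near 667 nm with signal to noise over three replicate slides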
# [10] = system: Inhibin beta A chain (activin A); test: small molecules binding activin A – biochemical, small-molecule microarray, 635 nm fluorescence scan, primary screen (AID 1107); conditions: INHBA, higher = more signal;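 further: mouse activin A protein probed at 4.33 µg/mL on printed slides; score merges bound-protein fluorescence near 667 nm with spot signal-to-noise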
# [11] = system: Human papillomavirus type 1a protein E7 (residues 44-93); test: small molecules binding HPV E7 44-93 – biochemical, small-molecule microarray, residues 44-93, 635 nm fluorescence, primary screen (AID 1108); conditions: fluorescence 635 nm, higher = more signal;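 further: E7 fragment applied at 1 µg/mL in TBST for 1 h at 4 C; score combines spot fluorescence with its signal to noise ratio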
# [12] = hepatitis C replication reporter changes, two-sided – Huh7 cells, luciferase reporter, HCV replication inhibitor project, primary screen (AID 1109); conditions: Huh7 HCV replicon luciferase reporter, 48 h; higher = more signal;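 further: huh7 hepatoma cells harbouring a luciferase neomycin HCV replicon reporter; luciferase luminescence as measure of HCV replicon replication; test concentration not given here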
# [13] = molecular target: Left-right determination factor 2 (Homo sapiens) (UniProt O00292); test: small molecules binding LEFTY2 protein – biochemical, small-molecule microarray, 635 nm fluorescence scan, primary screen (AID 1110); conditions: higher = more signal
# [14] = molecular target: Calmodulin-1 (Homo sapiens) (UniProt P0DP23); test: small molecules binding calmodulin-1 with EGTA – biochemical, small-molecule microarray, Cy5-labelled CALM1, profiling panel (AID 1111); conditions: Cy5-CALM1 binding fluorescence, higher = more signal;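 further: labelled calmodulin applied in Tris saline Tween buffer holding calcium plus EGTA and DTT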
# [15] = molecular target: Calmodulin-1 (Homo sapiens) (UniProt P0DP23); test: small molecules binding Ca-loaded calmodulin-1 – biochemical, small-molecule microarray, Cy5-labelled CALM1, plus calcium, artefact control for SMM control-protein annotation, profiling panel (AID 1112); conditions: Cy5-CALM1 binding fluorescence, higher = more signal;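 further: score merges spot fluorescence with signal to noise from triplicate slides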
# [16] = probe aWnt5a binding to arrayed compounds – biochemical, biotinylated probe, 635/667 nm fluorescence, primary screen (AID 1113); conditions: small-molecule microarray, higher = more signal;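 further: score merges 667 nm fluorescence intensity with signal-to-noise per printed feature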
# [17] = probe aShh binding to arrayed compounds – biochemical, biotinylated probe, 635/667 nm fluorescence, primary screen (AID 1114); conditions: small-molecule microarray, higher = more signal;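 further: probe is biotin-labelled aShh protein from a stem cell growth factor screen; measures binding of labelled protein to compounds printed on the slide; score merges feature fluorescence at 667 nm with signal-to-noise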
# [18] = probe aNog binding to arrayed compounds – biochemical, biotinylated probe, 635/667 nm fluorescence, primary screen (AID 1115); conditions: small-molecule microarray, higher = more signal;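 further: probe is biotinylated aNog protein used at 0.15 µg/mL for 1 h at 4 C; z-score combines 667 nm fluorescence of each spot with its signal to noise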
# [19] = molecular target: Torsin-1A-interacting protein 1 (Homo sapiens) (UniProt Q5JTV8); test: compound microarray binding of lysate hLAP1 – cell lysate, small-molecule microarray, COS7 lysate, 635/667 nm fluorescence, primary screen (AID 1116); conditions: 635 nm fluorescence, higher = more signal
# [20] = molecular target: Alpha-bungarotoxin (Bungarus multicinctus) (UniProt P60615); test: compounds binding labelled alpha-BTX control protein – biochemical, small-molecule microarray, Alexa647 label, 635/667 nm fluorescence, artefact control for SMM control protein annotation, profiling panel (AID 1117); conditions: alpha-BTX-A647 binding fluorescence, higher = more signal
# Alpha-bungarotoxin (Bungarus multicinctus), sequence (P60615 whole entry, looked up): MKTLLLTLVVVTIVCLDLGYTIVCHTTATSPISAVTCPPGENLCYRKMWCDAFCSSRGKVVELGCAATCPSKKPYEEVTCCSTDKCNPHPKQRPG
# Follistatin-related protein 3 (Homo sapiens), sequence (O95633 whole entry, looked up): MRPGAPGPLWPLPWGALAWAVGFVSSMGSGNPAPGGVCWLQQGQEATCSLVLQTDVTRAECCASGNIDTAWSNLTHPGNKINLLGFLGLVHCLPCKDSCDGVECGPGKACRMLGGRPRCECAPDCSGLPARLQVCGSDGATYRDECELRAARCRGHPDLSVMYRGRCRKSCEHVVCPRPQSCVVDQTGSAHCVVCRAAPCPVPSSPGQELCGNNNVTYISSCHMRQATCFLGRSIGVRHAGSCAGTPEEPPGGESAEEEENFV
# Dickkopf-related protein 1 (Homo sapiens), sequence (O94907 whole entry, looked up): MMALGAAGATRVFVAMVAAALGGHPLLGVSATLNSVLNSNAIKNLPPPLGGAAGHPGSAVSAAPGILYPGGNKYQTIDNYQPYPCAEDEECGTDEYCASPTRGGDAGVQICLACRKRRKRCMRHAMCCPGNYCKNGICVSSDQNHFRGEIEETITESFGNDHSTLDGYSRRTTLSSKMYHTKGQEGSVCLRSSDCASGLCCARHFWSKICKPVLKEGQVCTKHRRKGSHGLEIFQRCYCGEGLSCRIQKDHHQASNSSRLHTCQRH
# Fibroblast growth factor 10 (Homo sapiens), sequence (O15520 whole entry, looked up): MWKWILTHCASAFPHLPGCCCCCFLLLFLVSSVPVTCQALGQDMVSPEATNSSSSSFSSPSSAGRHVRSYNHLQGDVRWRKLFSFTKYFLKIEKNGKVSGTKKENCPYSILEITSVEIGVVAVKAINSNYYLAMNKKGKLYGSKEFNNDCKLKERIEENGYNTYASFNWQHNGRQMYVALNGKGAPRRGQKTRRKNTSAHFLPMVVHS
# Torsin-1A-interacting protein 1 (Homo sapiens), sequence (Q5JTV8 whole entry, looked up): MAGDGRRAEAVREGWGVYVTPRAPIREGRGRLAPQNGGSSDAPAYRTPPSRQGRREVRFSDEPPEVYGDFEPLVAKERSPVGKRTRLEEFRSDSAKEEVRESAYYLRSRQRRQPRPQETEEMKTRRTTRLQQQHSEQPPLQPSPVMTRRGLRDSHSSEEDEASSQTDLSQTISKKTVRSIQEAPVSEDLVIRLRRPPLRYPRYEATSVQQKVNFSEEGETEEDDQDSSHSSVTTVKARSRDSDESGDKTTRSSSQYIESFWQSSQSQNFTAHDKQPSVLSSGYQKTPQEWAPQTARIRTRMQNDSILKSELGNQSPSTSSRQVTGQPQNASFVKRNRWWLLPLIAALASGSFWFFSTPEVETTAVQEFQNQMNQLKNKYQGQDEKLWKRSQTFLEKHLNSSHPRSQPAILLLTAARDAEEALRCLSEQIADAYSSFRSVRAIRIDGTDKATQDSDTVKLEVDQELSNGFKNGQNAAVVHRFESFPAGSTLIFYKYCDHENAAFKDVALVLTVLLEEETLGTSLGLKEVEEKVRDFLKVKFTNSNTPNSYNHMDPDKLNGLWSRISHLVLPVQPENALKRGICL
# Epidermal growth factor receptor (Homo sapiens), sequence (P00533 whole entry, looked up): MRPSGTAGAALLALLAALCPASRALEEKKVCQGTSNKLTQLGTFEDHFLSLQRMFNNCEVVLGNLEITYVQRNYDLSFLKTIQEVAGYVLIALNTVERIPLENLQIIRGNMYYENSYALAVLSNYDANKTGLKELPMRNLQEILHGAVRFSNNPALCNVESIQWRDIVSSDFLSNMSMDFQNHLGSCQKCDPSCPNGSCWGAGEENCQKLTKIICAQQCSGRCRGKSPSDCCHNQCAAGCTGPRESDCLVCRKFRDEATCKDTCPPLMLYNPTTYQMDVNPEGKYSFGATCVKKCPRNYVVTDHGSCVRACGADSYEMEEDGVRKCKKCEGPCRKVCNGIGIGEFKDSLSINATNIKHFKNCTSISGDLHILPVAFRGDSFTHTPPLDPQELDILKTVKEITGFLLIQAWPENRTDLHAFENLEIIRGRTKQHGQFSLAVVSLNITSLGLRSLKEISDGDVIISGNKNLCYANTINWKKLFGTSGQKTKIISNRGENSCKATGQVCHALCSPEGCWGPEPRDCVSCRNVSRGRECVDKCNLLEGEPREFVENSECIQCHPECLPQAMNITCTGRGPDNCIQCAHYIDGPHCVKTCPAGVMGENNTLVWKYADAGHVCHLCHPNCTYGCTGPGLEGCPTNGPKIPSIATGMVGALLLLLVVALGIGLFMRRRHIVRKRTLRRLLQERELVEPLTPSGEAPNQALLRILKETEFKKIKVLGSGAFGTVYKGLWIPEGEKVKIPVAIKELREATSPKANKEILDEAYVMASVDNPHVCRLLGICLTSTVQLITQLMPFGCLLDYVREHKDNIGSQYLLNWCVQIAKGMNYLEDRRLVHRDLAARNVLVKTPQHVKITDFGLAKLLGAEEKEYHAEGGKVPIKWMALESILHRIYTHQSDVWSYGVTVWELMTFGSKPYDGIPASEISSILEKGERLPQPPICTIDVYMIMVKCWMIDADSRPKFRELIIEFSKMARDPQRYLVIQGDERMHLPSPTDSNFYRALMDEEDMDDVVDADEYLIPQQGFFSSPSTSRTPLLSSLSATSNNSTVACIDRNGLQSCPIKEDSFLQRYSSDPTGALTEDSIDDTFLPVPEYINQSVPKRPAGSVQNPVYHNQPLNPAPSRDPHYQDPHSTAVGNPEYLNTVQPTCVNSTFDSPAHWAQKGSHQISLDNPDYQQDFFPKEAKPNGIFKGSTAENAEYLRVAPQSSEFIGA
# Left-right determination factor 2 (Homo sapiens), sequence (O00292 whole entry, looked up): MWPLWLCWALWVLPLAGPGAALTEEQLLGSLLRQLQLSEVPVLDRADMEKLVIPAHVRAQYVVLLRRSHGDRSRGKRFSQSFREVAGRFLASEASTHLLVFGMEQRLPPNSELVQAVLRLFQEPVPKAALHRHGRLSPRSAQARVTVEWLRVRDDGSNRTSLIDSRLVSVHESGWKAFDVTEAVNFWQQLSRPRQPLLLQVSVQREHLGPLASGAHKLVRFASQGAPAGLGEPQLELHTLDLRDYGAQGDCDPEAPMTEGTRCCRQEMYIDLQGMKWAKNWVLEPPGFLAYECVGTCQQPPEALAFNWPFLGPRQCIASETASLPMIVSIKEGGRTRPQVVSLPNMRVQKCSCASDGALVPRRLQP
SMILES,composite z-score [1],composite z-score [2],composite z-score [3],z-score [4],composite z-score [5],composite z-score [6],composite z-score [7],composite z-score [8],composite z-score [9],composite z-score [10],composite z-score [11],z-score [12],composite z-score [13],composite z-score [14],composite z-score [15],composite z-score [16],composite z-score [17],composite z-score [18],composite z-score [19],composite z-score [20]
CCN(CC)c1ccc(N2CC=CC34O[C@@H]5C=CCCOC(=O)C5[C@H]3C(=O)N(CCCO)[C@@H]4C2=O)cc1 (stereo not given in full),-1.99,-0.404,-0.373,-0.542 (inactive),-0.344,-0.0608,-0.365,-0.0243,-0.174,1.5,-0.591,0.0997,0.0606,-0.409,-0.977,-0.176,-0.294,-0.288,-0.273,-1.17
CO[C@H]1O[C@H](CO)[C@@H](OC(=O)Nc2ccc(C(F)(F)F)cc2)[C@H](OC(=O)Nc2ccccc2)[C@@H]1OC(=O)Nc1ccccc1,1.02,-0.442,0.144,-0.577 (inactive),1.07,1.23,0.74,0.743,0.295,0.378,1.34,0.0041,0.003,1.08,-0.778,0.0887,-0.102,-0.305,1.01,0.462
COc1ccc([Si](C)(C)[C@@H]2[C@@H](CCO)O[C@]3(C(=O)N(Cc4cccc(N5CCCCC5=O)c4)c4ccccc43)[C@H]2C)cc1,1.06,-0.0212,0.113,-2.96 (inactive),1.04,0.971,0.319,1,0.404,0.764,1.34,-5.14,0.34,1.08,0.415,-0.0165,-0.0626,0,0.702,0.836
CC(C)(C)OC(=O)CC[C@@]1(C(=O)NCC(O)CO)N=C(c2ccc(OCCCO)cc2)O[C@@H]1c1ccccc1 (stereo not given in full),0.317,0.652,0.811,-0.658 (inactive),0.989,0.0733,-1.19,-0.583,-0.693,0.203,1.36,0.821,-0.452,-0.0155,0.924,-0.0685,0.223,0.487,3.12,1.04
O=C1C2C=CC(C(O)c3ccc(-c4ccccc4)s3)N(Nc3ccccc3F)C2C(=O)N1c1ccccc1 (stereo not given),0.913,1.22,1.27,0.25 (inactive),0.772,0.806,0.247,0.817,0.0154,0.948,1.37,1.78,-0.0452,1.95,1.24,-0.0758,0.274,-0.54,0.599,1.21
O=C1O[C@@H](c2ccccc2)[C@@H](c2ccccc2)N2[C@@H](c3ccc(O)cc3)[C@]3(C(=O)Nc4ccccc43)[C@@H](C(=O)NC[C@H](O)c3ccccc3)[C@H]12,0.851,-0.139,0.0547,0.576 (inactive),0.117,-1.28,0.249,0.244,0.259,-0.297,1.13,-0.427,0.091,0.843,0.713,-0.0659,-0.0232,-0.0899,0.137,0.262
CC(=O)N1Cc2ccccc2C[C@@]2(N=C(c3ccc(OCCCO)cc3)O[C@H]2c2ccccc2)C1=O,1.54,0.927,0.82,-2.97 (inactive),1.16,1.09,0.361,1.19,0.653,1.03,0.671,-2.83,0.587,1.26,0.465,-0.0051,0.0895,0.909,2.05,2.37
Cc1cccc(/C=C/C=O)c1,0,-0.101,0.558,0.465 (inactive),-0.0736,-0.0687,-0.391,0.119,-0.214,0.561,0.63,0.33,-0.478,0.613,0.207,-0.0944,-0.214,-0.104,-0.476,0.549
CC1CC/C=C\[C@H]2OC34C=CCN(CCN5CCOCC5)C(=O)[C@H]3N(CCCCCO)C(=O)[C@@H]4C2C(=O)O1 (stereo not given in full),-0.31,-0.605,-0.824,-0.282 (inactive),-0.352,-0.444,-0.559,-0.507,-0.0732,1.01,-1.78,0.824,0.0111,-1.87,-1.59,-0.224,-0.0769,-0.321,-0.595,-1.06
C=C(C)[C@@H]1CC=C(C(O)C2C=CC3C(=O)N(Cc4ccccc4)C(=O)C3N2n2cnnc2)CC1 (stereo not given in full),0.827,0.546,1.11,-0.925 (inactive),-0.394,-0.724,-0.608,-0.739,-0.665,1.34,0.146,-2.2,-0.485,0.133,0.3,0.0077,-0.156,0.499,0.401,0.291
